This is a sample that favours compounds with a hit; in the whole collection about 2.3% have one here.
Chronic BCR inh = chronic active BCR signaling inhibition | ABC-DLBCL IkBa-CBG/CBR reporter, luminescence ratio, 4 h | Potency, µM (titrated, usually from 46.1 µM), for inactives: at the top dose activity change, negative = inhibition, hits mostly inhibitors | 340,000 tested, 0.05% active; active = well fitted inhibition curve with a large enough effect in the signal ratio, with a control signal flat, not every such curve was filed as active; inconclusive = small, poorly fitted or top-dose-only effect, or effect the other way, or a change in a side signal; the % refers to the signal ratio;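 note: plate controls were basal doxycycline-induced cells for no effect and cells given 10 µM MG132 for full effect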
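Doxycycline induced both beetle luciferases in TMD8 lymphoma cells; IKK-driven degradation limits the IkappaBalpha-fused green signal, while red luminescence normalises for cell number and nonspecific effects. Compounds tested up to 46 uM, 4 hrs.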
uPA generation = blocks generation of uPA at the cell surface | cell surface uPA generation assay, qHTS | Potency, µM (highest dose often 38.3 µM), without a hit: top-dose activity change, negative = inhibition, usual class: inhibitors | 330,000 tested, 0.31% active | AID 540303; active = well fitted inhibition curve with a large enough effect; inconclusive = small, poorly fitted or top-dose-only effect; inactive = no such curve, though single readings can be large or run the other way; tested in mouse RAW 264.7 cells; note: % is set by controls: 0 for no effect and ±100 for the full control effect; nearly all actives have a fitted effect of over 55% in size
Abeta rescue = A-beta toxicity reversal in yeast | 410,000 tested, 0.063% active | Potency, µM (doses to about 46.1 µM), hits mostly activators | yeast expressing A-beta42, growth rescue, OD600, 48 h; response scale: 0% DMSO, 100% iron-clioquinol control; note: nearly all actives have a fitted effect of over 55% in size
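Yeast growth medium received pinned compounds, then yeast cells expressing toxic A-beta were added; plates incubated at 30 C for 48 hr. Growth read as absorbance at 600 nm, normalized to DMSO and equimolar FeCl3 plus clioquinol controls.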
aSyn yeast inh = rescues yeast growth from alpha-synuclein toxicity; Yeast expressing alpha-synuclein, growth rescue, BacTiter-Glo, 24 h; Potency, µM (top dose mostly 46.1 µM), without a hit: at the top dose growth rescue (activation), most hits filed as activators; AID 652106; 370,000 tested, 0.14% active; note: % of control where 0% means no effect; nearly all actives have a fitted effect of over 65% in size
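Screening used galactose-induced yeast with toxic alpha-synuclein levels, exposed to compound for 24 hr at 30 deg C. Cell growth, read with BacTiter-Glo luminescence, gave the measured signal.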
TDP-43 yeast inh = inhibitors of TDP-43 toxicity in yeast | TDP-43 expressing yeast growth rescue, BacTiter-Glo, 24 h | Potency, µM (series often up to 46.1 µM), without a hit: top-dose growth rescue (activation), actives largely listed as activators | 410,000 tested, 1.8% active | AID 652104; note: % of control where 0% means no effect; nearly all actives have a fitted effect of over 50% in size
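Luminescence from BacTiter-Glo reports growth of TDP-43-expressing yeast after 24 hr at 30 deg C with compound. Cells were raffinose-pregrown to mid-log, then seeded in galactose medium at OD600=0.02.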
FUS suppressor = FUS proteinopathy suppression in yeast. S. cerevisiae FUS-expressing, growth rescue, OD600, 24 h. Potency, µM (highest dose often 76.6 µM), most hits filed as activators. 390,000 tested, 0.24% active. AID 1347120;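 note: plate controls were DMSO vehicle for no effect and reference control for full effect; nearly all actives have a fitted effect of over 55% in size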
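S. cerevisiae expressing FUS from galactose induction served as the toxicity model. Growth after 24hr at 30C, read as absorbance at 600 nm, indicates suppression of toxicity; compounds dosed at several concentrations.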
* hit, by the source's call; i = inactive; ? = inconclusive; nt = no result given; [ ] = dose if it differs, or a comment. Unless noted, calls come from the whole dose curve; as a rule, active = well fitted curve in the direction sought with a large enough effect; inconclusive = small, poorly fitted or top-dose-only effect, or another doubt; inactive = no such curve, though single readings can be large; an effect the other way counts as inactive or inconclusive. Potency is the fitted concentration of half-maximal effect.

SMILES	Chronic BCR inh	uPA generation	Abeta rescue	aSyn yeast inh	TDP-43 yeast inh	FUS suppressor
COc1ccc(C2=Nn3c(nnc3-c3ccc(OC)cc3)SC2)cc1	6.51µM*	-14.5%	i	0.3%	?	i
CCNC(=S)NNC(=O)c1ccccn1	1.5%	-11.5%	i	2.0%	15.6%	nt
COc1cccc(C(c2sc3nc(-c4ccco4)nn3c2O)N2CCN(c3ccccc3F)CC2)c1 (stereo unspecified)	7.9%	nt	i	nt	11.2µM*	8.91µM*
Cc1ccccc1C(=O)OCC(=O)NCC1COc2ccccc2O1 (stereo unspecified)	0.8%	0.5%	i	14.0%	14.1µM*	nt
CCC(=O)NC(c1ccc(OC)cc1)c1c(O)ccc2ccccc12 (stereo unspecified)	-1.5%	5.62µM*	i	12.5%	0.5%	i
Cc1ccc(CNc2cc(C(=O)O)ccc2C)s1	2.9%	3.2%	i	19.3%	?	i
COc1ccc(Cl)cc1NC(=O)Cn1cc(C(=O)c2ccc(C)cc2)c(=O)c2ccc(C)nc21	nt	nt	i	nt	0.3%	i
Nc1c(Nc2ccccc2)c2ccccc2oc1=O	?	-0.1%	i	17.8µM*	?	i
COc1ccccc1NC1=C(NC(C)=O)C(=O)c2ccccc2C1=O	?	12.6µM*	i	-2.5%	-26.8%	i
Cn1c(=O)c2c(nc(N3CCCCC3)n2C)n(C)c1=O	15.4%	1.5%	i	6.5%	9.5%	i
O=C(c1cccc(S(=O)(=O)N2CCCCCC2)c1)N1CCN(c2ccccc2F)CC1	3.9%	-3.0%	i	8.1%	?	i
COc1ccc(-c2nn(CCC(=O)O)cc2/C=N/NC(N)=S)cc1	-1.0%	6.4%	i	-0.6%	-2.9%	i
COc1ccc(C(=O)O)cc1NCc1ccc(C)s1	1.0%	3.0%	i	14.1%	3.16µM*	i
O=C(/C=C/c1ccco1)NC(=S)Nc1ccccc1N1CCCC1	?	-16.8%	?	-0.4%	22.4µM*	?
CCC(C)(C)n1nnnc1C(c1cccnc1)N1CCC(Cc2ccccc2)CC1 (stereo unspecified)	-0.2%	-3.8%	i	?	10µM*	i
c1coc(CNc2ncnc3c2[nH]c2ccccc23)c1	nt	nt	nt	-4.4%	nt	nt
CCc1ccc(C2=Nn3c(nnc3-c3cccs3)SC2)cc1	-16.4%	-12.7%	i	0.0%	11.2µM*	i
COc1ccc2sc(-c3ccccc3OC)c(-c3ccc(O)cc3)c2c1	?	12.8%	i	-62.5%	-91.1%	?
Cc1ccc(C)c(C(=O)CSc2nnnn2-c2cccnc2)c1	?	0.1%	i	10.1%	11.2µM*	i
O=c1cc(-c2ccccc2)n(S(=O)(=O)c2ccc3ccccc3c2)o1	nt	-0.8%	i	20µM*	?	i
Cn1cnc2c1c(=O)n(Cc1cccc(Br)c1)c(=O)n2C	?	-1.1%	i	?	?	i
Cc1ccc(S(=O)(=O)N2CCN(c3ncnc4sccc34)CC2)cc1C	?	-12.0%	i	6.8%	11.2µM*	i
O=C(NCCCc1ccccc1)c1nn(-c2ccccc2)nc1CO	nt	nt	i	nt	27.2%	i
COc1ccc(CSc2ccc(-c3nc4ccccn4c3NCc3ccccc3)cc2OC)cc1	5.8%	-5.3%	i	-33.3%	35.5µM*	?
Nc1ccc2nc(-c3ccc(-c4nc5ccc(N)cc5[nH]4)cc3)[nH]c2c1	11.7%	7.6%	?	8.6%	14.1µM*	i
SMILES	Chronic BCR inh	uPA generation	Abeta rescue	aSyn yeast inh	TDP-43 yeast inh	FUS suppressor
NC(=O)CSc1nc2ccccc2n1Cc1ccccc1F	?	6.0%	i	?	23.4%	i
COc1ccccc1CN=c1c([N+](=O)[O-])nn(-c2ccc3c(c2)OCCO3)n1O	-2.1%	-1.7%	i	5.6%	17.8µM*	i
COc1ccccc1N1CCN(C(=O)Cc2ccc(Cl)cc2)CC1	-0.5%	-0.7%	i	21.1%	2.4%	i
Cc1oc(-c2ccc(Cl)cc2)nc1CN1CCC(C(=O)NCCCN2CCOCC2)CC1	?	nt	i	-8.9%	0.0%	i
COc1ccc(OC)c(S(=O)(=O)Nc2ccc(Oc3ccccc3)cc2)c1	1.6%	nt	?	2.0%	?	i
CCNc1nc(NC(C)C)nc(SCCOC(=O)c2ccccc2)n1	-11.3%	-13.0%	i	-16.4%	12.6µM*	i
O=C(NC(=S)Nc1cccc(C(F)(F)F)c1)c1ccc2nonc2c1	-3.0%	7.9%	i	-19.5%	11.2µM*	i
CC1(C(=O)Nc2cccc3cccnc23)CCN1C(=O)CC1CC1 (stereo unspecified)	nt	nt	i	14.9%	17.5%	i
CC(C)c1nnc(NC(=O)c2nc(S(=O)(=O)Cc3ccccc3F)ncc2Cl)s1	?	?	i	5.4%	28.2µM*	i
COc1cccc(CNC(=O)COc2ccc(C(=O)c3ccccc3)cc2)c1	-18.7%	nt	?	-48.0%	35.5µM*	i
Cc1nn(C(C)C(=O)N2CCN(c3ccccn3)CC2)c(=O)c2cc3occc3n12 (stereo unspecified)	nt	-0.8%	i	-2.6%	3.1%	i
CCNC(=S)N/N=C/c1cc(C)ccc1C	?	-7.0%	4.47µM*	2.3%	22.3%	i
Cc1cc(O)c(C(C)C)cc1NC(=O)c1cccc(Cl)c1	12.0%	-1.4%	i	nt	16.5%	i
Cc1c(Cl)cccc1-c1ccc(CNc2ccc3[nH]c(=O)[nH]c3c2)o1	nt	nt	i	nt	-5.3%	i
O=C(Cc1cccs1)Nc1ccc(F)c(F)c1	2.3%	2.1%	i	12.5%	?	i
Cc1cc(C(=O)CCl)c(C)n1Cc1ccco1	-29.4%	-6.8%	i	-30.8%	10µM*	i
O/N=C1\CC/C(=N\O)c2nn(-c3ccc(Cl)cc3Cl)nc21	?	-12.3%	i	-7.8%	-10.8%	i
Cc1c(C(=O)NNC(=O)Nc2ccc([N+](=O)[O-])cc2)oc2ccccc12	-0.6%	5.0%	i	2.1%	-12.9%	i
COC(=O)c1cc(O)cc(OC)c1Oc1cc(C)cc(O)c1C(=O)O	?	0.891µM*	i	10.8%	12.7%	i
Cc1ccc(C(=O)Nn2c(C)nc3ccccc3c2=O)cc1C	1.5%	-3.5%	i	-1.4%	11.2µM*	i
COc1ccc2cc(C(=O)NCc3ccc4c(c3)CCN4C(=O)c3ccc(F)cc3)[nH]c2c1	-0.5%	nt	i	nt	15.8µM*	i
O=C(Cc1c(F)cccc1Cl)c1ccc(O)cc1O	6.6%	1.2%	i	-2.4%	15.8µM*	i
Fc1ccc(NC(=S)NCc2ccccc2Cl)cc1	3.5%	-5.2%	?	3.5%	-7.4%	i
Cc1cc(C)c(C)c(S(=O)(=O)ON2C(=O)c3ccccc3C2=O)c1C	-3.3%	-6.8%	i	15.8%	5.62µM*	nt
O=C(Nc1nnc(-c2ccco2)o1)c1ccc(Cl)s1	?	?	i	6.7%	?	i

Screening results as filed in PubChem.
